Sampled rows, rich in hits. Any-hit rate of the full collection: about 4.7%.
D1 PAM = Potentiators of Human D1 Dopamine Receptor: qHTS. D(1A) dopamine receptor (Homo sapiens), P21728. HEK293 TREx D1 cells, calcium flux, dopamine EC20 potentiation. potentiation, % at 10 µM. 0.036% of 360,000 active; in the data active means potentiation above about 30%
D1 agonist = Allosteric Agonists of the Human D1 Dopamine Receptor: qHTS; D(1A) dopamine receptor (Homo sapiens), P21728; HEK293 T-REx D1 cells, calcium flux, agonist mode; activation, % at 2 µM; 1% of 360,000 active
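Tetracycline-induced HEK293 TREx D1 cells, force-coupled to calcium signalling, were dye-loaded with a no-wash calcium kit. Compound was pin-added after a 10 s baseline. Fluorescence was read kinetically at 1 cycle/s for 180 s, with calcium rises flagged as agonism.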
TRHR agonist = qHTS for Small Molecule Agonists and Allosteric Enhancers of Human TRH Receptor: Primary Screen for Agonists | 0.18% of 360,000 active | activation, % at 2 µM | TRHR cells, calcium flux fluo-8, FDSS agonist mode | Thyrotropin-releasing hormone receptor (Homo sapiens), P34981
Target sequence (P34981 whole entry, looked up): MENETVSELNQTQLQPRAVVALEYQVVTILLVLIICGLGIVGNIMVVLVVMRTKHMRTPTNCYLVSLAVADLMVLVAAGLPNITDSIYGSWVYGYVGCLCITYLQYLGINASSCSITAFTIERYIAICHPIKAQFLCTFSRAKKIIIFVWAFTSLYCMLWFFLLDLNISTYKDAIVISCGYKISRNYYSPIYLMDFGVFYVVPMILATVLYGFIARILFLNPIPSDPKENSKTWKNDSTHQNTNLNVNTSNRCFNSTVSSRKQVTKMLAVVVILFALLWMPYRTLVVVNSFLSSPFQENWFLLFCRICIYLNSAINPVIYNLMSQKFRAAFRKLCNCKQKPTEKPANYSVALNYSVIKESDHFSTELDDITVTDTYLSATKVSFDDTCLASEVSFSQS
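Agonist-mode FDSS calcium read (Ex 480/Em 530, 1 s cycles) in 1536-well TRHR cells with fluo-8 dye, after 10-cycle baseline and 23 nL compound addition; TRH at EC20 (10 nM final) added afterwards for the enhancer phase.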
D1 antag = Antagonist of Human D 1 Dopamine Receptor: qHTS. D(1A) dopamine receptor (Homo sapiens), P21728. HEK293 TREx D1 cells, calcium flux, dopamine EC80; stronger effect = lower value. activity change, negative = inhibition, % at 10 µM. 3.2% of 360,000 active. AID 504652, 2011; in the data active means activity change below about -30%
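Tetracycline-induced HEK293 T-REx cells with force-coupled D1 receptor were loaded with a no-wash calcium dye. Compound was added after a 10 s baseline and read kinetically for 180 s; EC80 dopamine was then added and calcium flux followed another 180 s.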
TRHR enhancer = qHTS for Small Molecule Agonists and Allosteric Enhancers of Human TRH Receptor: Primary Screen for Enhancers; Thyrotropin-releasing hormone receptor (Homo sapiens), P34981; enhancement, % at 2 µM; 0.66% of 360,000 active; TRHR cells, fluo-8 calcium fluorescence, EC20 TRH enhancement; in the data active means enhancement above about 30%
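Enhancer read-out: after compound pinning and an initial kinetic agonist-mode read, an EC20 of TRH (10 nM final) was injected and fluo-8 calcium signal (Ex 480/Em 530) followed at 1 s/cycle for 100 cycles in TRHR-expressing cells.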
A number is an active result; n = inactive; x = not tested or not shown; ! = not confirmed by another sample. Unless noted, no stated cut-off is given here; in the data, active means activation above about 30%; inactive means the rest.

SMILES | D1 PAM | D1 agonist | TRHR agonist | D1 antag | TRHR enhancer
O=C(Nc1ccc2oc(-c3ccncc3)nc2c1)c1ccccc1Cl | n | n | n | -71.4 | n
Cc1cc(N2CCN(c3ccc(F)cc3)CC2)n2cnnc2n1 | n | n | n | n | n
Cc1ccc(NC(=O)C(C)OC(=O)Cc2c[nH]c3ccccc23)cc1 (stereo unspecified) | n | n | n | -56 | n
Cc1noc(/C=C/c2ccco2)c1S(=O)(=O)N1CCC(C(=O)Nc2ccc(F)c(Cl)c2)CC1 | n | n | n | -47.9 | n
COc1ccccc1CN1C[C@@H]2C[C@@H](c3cccc(C)n3)N3CCC[C@@]23C1=O | n | n | n | n | n
CC(=O)c1ccc(NC(=O)CSc2nnc(Cn3cnc4ccccc43)o2)cc1 | n | n | n | n | n
CCOc1ccc(CC2c3cc(OCC)c(OCC)cc3CCN2C(=O)c2cc(OC)c(OC)c(OC)c2)cc1OCC (stereo unspecified) | n | n | n | n | n
O=C(Cc1c(F)cccc1Cl)NCc1cccnc1 | n | n | n | n | n
COc1ccccc1COCC(O)CNCCc1ccc(C(F)(F)F)cc1 (stereo unspecified) | n | 49.6 | n | n | n
CCn1c(C)nc2cc(C(=O)n3cc(C(=O)c4cc(F)ccc4O)cn3)ccc21 | n | n | n | n | 30
Cn1c(/C=C/c2ccccc2[N+](=O)[O-])nc2ccccc2c1=O | n | n | n | n | n
O=C(/C=C\c1ccccc1)NC1CC(=O)N(c2ccccc2)C1 (stereo unspecified) | n | n | n | x | n
COc1ccc(-c2nc3c4ccccc4n(CC(=O)Nc4ccc(C(C)C)cc4)c(=O)n3n2)cc1 | n | n | n | x | n
Cn1nnc2c(N3CCCCC3)ncnc21 | n | n | n | x | n
O=C(NCC(c1ccco1)N1CCCCC1)c1cccc(NS(=O)(=O)c2ccc(Br)cc2)c1 (stereo unspecified) | n | n | n | n | n
CC(=O)N1c2ccccc2C(=O)C1N1CCN(c2cccc(Cl)c2)CC1 (stereo unspecified) | n | n | n | n | n
Cc1ccccc1N1CCN(C2CCCN(C(=O)CN3CCCC3=O)C2)CC1 (stereo unspecified) | n | n | n | n | n
CC(C)Cn1c(=S)[nH]c2cc(C(=O)NCc3ccccc3F)ccc2c1=O | n | n | n | -33 | n
CCOc1ccccc1NC(=O)C(Cc1ccccc1)NS(=O)(=O)c1ccc(Br)s1 (stereo unspecified) | n | n | n | n | n
Cc1ccc(NC(=O)Cn2c(=O)n(CC3CCC(C(=O)NC(C)C)CC3)c(=O)c3sccc32)cc1 (stereo unspecified) | n | n | n | -44 | n
O=C(Cn1c(=O)oc2ccccc21)Nc1nnc(N2CCCCCC2)s1 | n | n | n | n | 30
COc1cc(CNCc2ccncc2)cc(Br)c1OCc1ccccc1F | n | n | n | -31 | n
CCOC(=O)c1cc2n(c1/N=C/N(C)C)-c1ccccc1C2=O | n | 90.2 | 84.5 | n | n
CC(C)c1ccc(Nc2c(-c3ccc(N(C)C)cc3)nc3cnccn23)cc1 | n | n | n | n | n
CC(=O)Nc1cccc(OCC(O)Cn2c(C)nc3ccccc32)c1 (stereo unspecified) | n | n | n | -69.1 | n
SMILES | D1 PAM | D1 agonist | TRHR agonist | D1 antag | TRHR enhancer
COc1ccc2c(c1OC)CN1CCc3cc4c(cc3[C@@H]1[C@@H]2O)OCO4 | n | n | n | -66 | n
O=C1Nc2ccc(S(=O)(=O)NCCC3=CCCCC3)c3cccc1c23 | n | n | n | -37 | n
CCOC(=O)c1cc2c(C)n(-c3ccc(C)cc3)c(C)c2ccc1=O | n | n | n | -58 | n
COc1cc(OC)c(NC(=O)Nc2c(C)n(C)n(-c3ccccc3)c2=O)cc1Cl | n | n | n | n | n
Cc1cccc(C(=O)NC(=S)Nc2ccccc2C(F)(F)F)c1 | n | n | n | n | 32
O=C(OCn1nnc2ccccc2c1=O)c1ccco1 | n | n | n | n | n
CCCCCC(=O)Nc1ccc(C(=O)COC(=O)Cn2cnc3c2c(=O)n(C)c(=O)n3C)cc1 | n | n | n | n | n
CCCS(=O)(=O)N1CCN=C1SCc1ccc(C)cc1 | n | n | n | n | n
O=[N+]([O-])c1ccc(NC(=S)N2CCN(c3ccccc3)CC2)cc1 | n | n | n | -40 | n
CCOC(=O)c1ccc(NC(=O)c2c(NCc3ccc(OC)c(OC)c3OC)sc3c2CCC(C)C3)cc1 (stereo unspecified) | n | n | n | n | n
Cc1ccccc1NC(=O)c1nnn(-c2ccc3c(c2)OCCO3)c1N | n | n | n | -48 | n
COc1ccc(N2CCN(C(=O)Cn3cnc4nc5c(cc4c3=O)CCCC5)CC2)cc1 | n | n | n | -31 | n
CC(=O)c1ccc(NC(=O)C2(c3ccccc3)CC2(Cl)Cl)cc1 (stereo unspecified) | n | 38 | n | n | n
COc1ccc(C2CNC(=O)C2)cc1OC1CCCC1 (stereo unspecified) | n | n | n | -41.6! | n
Cc1noc(/C=C/c2cccnc2)c1[N+](=O)[O-] | n | n | n | n | n
CCOc1ccc(NS(=O)(=O)c2ccc(C(=O)N3CCCCCC3)cc2)cc1 | n | 59 | n | n | n
O=C1NC2=C(C(=O)CCC2)C(c2ccc(OC(F)F)cc2)N1 (stereo unspecified) | n | n | n | n | n
O=C(CCNS(=O)(=O)c1ccc2c(c1)CCN2C(=O)C1CC1)N1CCN(c2ccc(F)cc2)CC1 | n | n | n | -37 | n
CC1CC(C)CN(c2ccc(NS(=O)(=O)c3ccccc3)cc2C(=O)O)C1 (stereo unspecified) | n | n | n | n | n
COc1cccc2sc(N(CCCN(C)C)C(=O)COc3ccc(Cl)cc3)nc12 | n | n | n | n | n
Cc1ccc(C)c(Cn2nnc(C(=O)Nc3ccc4c(c3)OCCO4)c2N)c1 | n | 50 | n | n | n
Cc1cc(=O)n(Cc2ccccc2Cl)c2c1c(C)nn2-c1ccccc1 | n | n | n | n | n
Cc1ccc(CNC(=O)CSCc2ccccc2)cc1 | n | n | n | n | n
COc1ccccc1CCNCc1ccc(OC)c(OCc2ccccc2)c1 | n | 62.2 | n | -58.3 | n
N/C(Cc1ccc(Cl)cc1)=N\OC(=O)c1ccccc1 | n | n | n | n | n
CC1CN(c2ccc([N+](=O)[O-])c(NCCOc3ccc(Cl)cc3)c2)CC(C)N1 (stereo unspecified) | n | 39 | n | n | n
CC1C(c2ccccc2)N(C)C(c2ccccc2)C(C)C1(O)C#Cc1ccccc1 (stereo unspecified) | n | n | n | n | 38.6
